For orientation: inhibition means the relative decrease from the control value, in per cent.

Several values for one entry are separate records, joined by “and”; a condition that tells them apart may be missing. Identical values can stand only once. Out of some 330,000 compounds screened, about 1,100 (0.33%) were called active. Cut-off read from the data, not from the text of the source: active = inhibition above about 85%; inactive = the rest. For the sample, actives were picked, then their nearest neighbours and some compounds at random. More than one record can exist for a structure, and the calls need not agree.

The test in a line: growth inhibition of S. aureus RN4220, primary screen, OD600 (AID 1259311).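 Note: plate controls were untreated cells for no effect and reference antibiotic for full effect.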 The following applies: OD600, 16 h, stronger effect = higher value.
With `Cc1cc(C)n(C(=O)C(C#N)=NNc2cc(Cl)cc(Cl)c2)n1`, the inhibition is 99.6% (active).

Consider `OCCC1CC(O)C(O)[C@]2(Cc3ccccc3O2)O1` (some centres not stated), for which the inhibition is 1.1% (inactive) and -0.123% (inactive) and 7.32% (inactive).

Regarding `COc1ccc(CN(Cc2ccc(OC)cc2)C(=O)c2cccs2)cc1`, the inhibition is 6.45% (inactive).

`Cc1ccc(S(=O)(=O)N(Cc2cccc([N+](=O)[O-])c2)C(=O)N2CCN(C)CC2)cc1`: the inhibition is 2.8% (inactive).

As for `Cc1cc(=O)[nH]c(NN=Cc2ccccc2Cl)n1`, the inhibition was 2.01% (inactive).

`O=C(NN=Cc1cccc(OCC(=O)N2CCCC2)c1)C(=O)Nc1ccccc1F`: the inhibition is 5.07% (inactive).

For `CCCn1c(=O)c(C(=O)NN=Cc2ccc(F)cc2)c(O)c2ccccc21`, the inhibition was 101% (active).

On to `O=C(NN=Cc1cc([N+](=O)[O-])ccc1O)C12CC3CC(CC(C3)C1)C2`, for which the inhibition was 63.4% (inactive).

For the compound `COc1ccccc1CN1CCN(C(c2ccccc2)c2ccccc2)CC1`, the inhibition was -0.651% (inactive).

Take `COc1ccc(C2=NN(c3nc4ccccc4s3)C(=O)C2)cc1`: the inhibition was 97.7% (active).

Regarding `C=C[C@]1(C)CC(OC(=O)CSCCN(CC)CC)[C@]2(C)C(C)CC[C@]3(CCC(=O)C32)C(C)C1O` (some centres not stated), the inhibition is 101% (active).

As to `CC(CC(=O)Nc1ccc([N+](=O)[O-])cc1)=NNC(=O)C1CC12CCC2` (configuration not stated), the inhibition is 3.47% (inactive).

In the case of `COc1ccc(NC(=O)/C(Cl)=C(/Cl)S(=O)Cc2ccc(C)cc2)cn1` (configuration not stated), the inhibition was 93.4% (active).

In the case of `N#CC1=C(SCc2ccccc2)NC(=O)C(C#N)C12CCCC2` (configuration not stated), the inhibition is 13.6% (inactive).

With `O=C1CCC(O)CCN1CCC(Sc1ccccc1)c1ccccc1` (configuration not stated), the inhibition was 10.9% (inactive).

Turning to `CCN1/C(=C/c2ccc3ccc(C)cc3[n+]2CC)Sc2ccccc21`, the inhibition is 100% (active).

For the compound `Cc1cccc(NC(=NS(=O)(=O)c2ccccc2)c2ccccc2)n1`, the inhibition was -0.262% (inactive).

As to `Cc1cccc(NC(=S)NN=C(c2ccccc2)C(C)C)c1`, the inhibition is -4.52% (inactive).

Take `Cc1ccc(C(=O)NNC(=O)C(C)Oc2ccc3ccccc3c2)o1` (configuration not stated): the inhibition is 0.442% (inactive).

With `O=C(NN=Cc1c[nH]c2ccccc12)c1[nH]c2ccc(Br)cc2c1-c1ccccc1`, the inhibition was 86.5% (active).

As to `CCN1CC2C3C(=O)N(C)C(=O)C3[C@](Cc3ccccc3)(C1=O)N2C(=O)c1ccccc1` (some centres not stated), the inhibition was 1.95% (inactive).

For the compound `NC(=O)C1CCN(C(=O)COc2cccc3cccnc23)CC1`, the inhibition was -6.77% (inactive).

Consider `N#CC(=C(O)c1ccco1)c1ccccn1`, for which the inhibition was 2.69% (inactive).

Regarding `C#Cc1ccc(C2C=C(C(=O)N3CCOCC3)OC(OCC)C2CCCO)cc1` (configuration not stated), the inhibition was 2.8% (inactive) and 5.16% (inactive).

Take `COC(=O)C(C=NOCc1ccc([N+](=O)[O-])cc1)NC(=O)c1cccc(Cl)c1` (configuration not stated): the inhibition was -3.78% (inactive).

Consider `S=c1[nH]nc(C2CCCCC2)n1N=C/C=C/c1ccccc1`, for which the inhibition was 3.47% (inactive).

On to `COC(=O)[C@]1(CC(C)C)NC(c2ccc(-c3ccc(F)cc3)c(OC)c2)C2C(=O)N(C)C(=O)C21` (some centres not stated), for which the inhibition is -2.27% (inactive).

`CCOc1ccc(Br)cc1C(=O)NN=Cc1c[nH]c2ccccc12`: the inhibition is -6.23% (inactive).

Turning to `COc1ccc(C(C)=NNC(=O)C(NC(=O)c2ccccc2)c2n[nH]c(=O)c3ccccc23)c(OC)c1` (configuration not stated), the inhibition was 1.72% (inactive).

Take `COC(=O)[C@@]12CCCCN1C(c1ccc(-c3ccc4c(c3)OCO4)cc1)C1C(=O)N(C)C(=O)C12` (some centres not stated): the inhibition is -2.68% (inactive).

Regarding `Cc1cc(Cl)ccc1OCCCC(=O)NN=Cc1cccc([N+](=O)[O-])c1`, the inhibition was -5.47% (inactive).

Consider `O=C(Cn1cnc2ccccc21)NN=Cc1ccccn1`, for which the inhibition was -0.52% (inactive).

On to `COC(=O)C1=C(C(=O)OC)C2Nc3ccccc3[C@@]23CC(C(=O)OC)N(C(=O)c2cccs2)C3=N1` (some centres not stated), for which the inhibition is 2.73% (inactive).

For the compound `CCN1CC2C3C(=O)N(Cc4ccccc4)C(=O)C3[C@](C)(C1=O)N2C(=O)c1ccc(C)cc1` (some centres not stated), the inhibition is 3.51% (inactive).

Consider `Cc1c(NC(=O)C(=O)C=C(O)c2ccccc2)c(=O)n(-c2ccccc2)n1C`, for which the inhibition is -0.817% (inactive).

As to `Cc1ccc(NC(=S)Nc2ccc(F)cc2)cc1`, the inhibition was -0.939% (inactive).

Take `CCNc1nc(NCC)nc(NN=Cc2ccc(O)c(OC)c2)n1`: the inhibition was 4.03% (inactive).

On to `Cc1ccc(NCC(=O)NN=Cc2ccc([N+](=O)[O-])o2)cc1`, for which the inhibition is 7.24% (inactive).

With `O=C(CC(=O)NN=Cc1ccc(Cl)cc1Cl)NCc1ccccc1`, the inhibition was 3.6% (inactive).

As for `CC(C)(C)NC(=O)C=NO`, the inhibition is 6.33% (inactive).

For `CC(=O)Nc1cccc(C(C)=NNc2ccc(S(=O)(=O)Nc3ccccc3C(=O)O)cc2[N+](=O)[O-])c1`, the inhibition is -10.1% (inactive).

`CCCCN1C(=S)NCC1Cc1ccc(O)cc1` (configuration not stated): the inhibition was 4.99% (inactive).

As for `C#CCOCCOCCOCCNc1nc(N2CCN(C(=O)C(CCCCN)n3cc(CCC(=O)O)nn3)CC2)nc(N2CCN(C(=O)C(C(C)O)n3cc(CCCCN)nn3)CC2)n1` (configuration not stated), the inhibition was -0.306% (inactive).

As to `CC=C(C)C(=O)NCCN1C2=NCC(C(C)C)N2CC1Cc1ccc(O)cc1` (configuration not stated), the inhibition was 5.17% (inactive).

As to `CCOC(=O)C=c1sc(=C(C#N)C(=O)OCC)n(-c2ccccc2)c1=O`, the inhibition was -0.54% (inactive).

Turning to `CC1(C)CC(N2CCN(C(c3ccccc3)c3ccccc3)CC2)=CC(=[N+]2CCCCC2)C1`, the inhibition was 100% (active).

On to `OCCC1CC(O)C(O)[C@@]2(CCCc3ccccc3O2)O1` (some centres not stated), for which the inhibition is -1.69% (inactive) and 51.2% (inactive) and 98.7% (active).

For the compound `Cc1c(O)ccc(C(Cc2ccc3ccccc3n2)=NN)c1O`, the inhibition is 4.37% (inactive).

On to `Cc1cc(=O)n2[nH]c(-c3cccc(Cl)c3)cc2n1`, for which the inhibition was 0.714% (inactive).

Take `Cc1ccc(C=NNC(=O)c2ccco2)cc1`: the inhibition was -0.191% (inactive).

For the compound `Cc1nnc(SCC(=O)Nn2cnnc2)s1`, the inhibition is 2.92% (inactive).

With `O=C(NCc1ccccc1)C1=CC(c2ccc(C(F)(F)F)cc2)CC(OCc2ccc(CO)cc2)O1` (configuration not stated), the inhibition was 5.86% (inactive).

For the compound `CCOC(=O)C1=C(c2ccc(OC)cc2)C(=O)c2ccccc2C1=O`, the inhibition is 96.9% (active).

Regarding `CCCOc1ccc(C=NNC(=O)CSCc2ccc([N+](=O)[O-])cc2)cc1OCC`, the inhibition is 3.47% (inactive).

As for `COc1ccc(C=NNC(=O)c2ccccc2OC)cc1COc1ccccc1[N+](=O)[O-]`, the inhibition was 4.25% (inactive).

`CC(=NN=C(c1ccccc1)c1ccccc1)c1ccco1`: the inhibition is 7.82% (inactive).

Take `CCCc1c(C(=O)NN=Cc2ccc(OC)c(OCc3ccccc3)c2)nnn1-c1nonc1N`: the inhibition was 14% (inactive).

For `CCn1c(/C=C/c2ccc([N+](=O)[O-])o2)nc2ccccc2c1=O`, the inhibition is 11.2% (inactive).

In the case of `FC(F)(F)c1cccc(NC(=S)Nc2cccc(Cl)c2)c1`, the inhibition was 100% (active).

With `Cc1ccc(N2C(=O)N3C(c4ccc(Br)cc4)C4C(=O)N(C(C)(C)C)C(=O)C4[C@]3(C)C2=O)cc1` (some centres not stated), the inhibition was 5.35% (inactive).

Turning to `COC(=O)c1cc(OC)ccc1-c1ccc(OC)cc1`, the inhibition is -2.37% (inactive).

For the compound `COc1cccc(NC(=S)N(Cc2ccc(C)cc2)Cc2ccccn2)c1`, the inhibition was 2.66% (inactive).

Turning to `CCCOc1ccc(NC=CC(=O)C(C)(C)C)cc1`, the inhibition was 7.56% (inactive).

As for `CN1CCN(CCC(=O)NN=Cc2cc([N+](=O)[O-])ccc2O)CC1`, the inhibition was 88.7% (active).

For the compound `COc1ccccc1NC(=O)c1ccc2nc(N3C(=O)CCC3=O)sc2c1`, the inhibition was 2.05% (inactive).

Turning to `Cn1c(NN=Cc2ccccc2)nc2sc3c(c2c1=O)CCC3`, the inhibition was 6.77% (inactive).

Regarding `COc1ccc(C(C)=NOCC(=O)N2CC3(C)CC2CC(C)(C)C3)cc1` (configuration not stated), the inhibition was 4.12% (inactive).

As for `COc1ccc(C2CC(=O)C=C(c3ccc(C)cc3)C2)cc1` (configuration not stated), the inhibition was 5.1% (inactive).

Turning to `O=C(Nc1ccccc1C(=O)Nc1ccncc1)c1ccc([N+](=O)[O-])cc1`, the inhibition is 3.63% (inactive).

Consider `CC(NC(=O)c1nc[nH]c1C(=O)NCCCCCNC(=O)OC(C)(C)C)c1ccccc1` (configuration not stated), for which the inhibition is 8.53% (inactive) and 1.7% (inactive).

Turning to `O=C(O)c1ccc(NN=Cc2cc3ccccc3nc2Cl)cc1`, the inhibition is -0.883% (inactive).

In the case of `CCCCCN1CC(O)=C(c2ccccc2)C1=N`, the inhibition was 7.74% (inactive).

With `CCOC(=O)C1C2COc3ccc(Br)cc3C2N2C(=O)N(c3ccc(C(F)(F)F)cc3)C(=O)[C@@]12C` (some centres not stated), the inhibition is -6.79% (inactive).

In the case of `COC(=O)C1=C(C)N(c2ccc(C)cc2)/C(=C/c2ccc(O)cc2)C1=O`, the inhibition was 84.9% (active).

For the compound `Cc1cc(C(=O)CCl)c(C)n1CC1COc2ccccc2O1` (configuration not stated), the inhibition is 93.5% (active).

Take `N#CC(=NNc1cc(Cl)cc(Cl)c1)c1nnc2n1CCCCC2`: the inhibition was 0.845% (inactive).

For `CCCCCCCCn1c2c(c(=N)c3c1CCC3)CCCC2`, the inhibition is 100% (active).

As for `Cc1nc2c(-c3ccccc3)c(C)[nH]n2c(=O)c1Cl`, the inhibition was 5.58% (inactive).

In the case of `COc1ccc(-c2csc3ncnc(N4CCN(S(=O)(=O)c5ccccc5C#N)CC4)c23)cc1`, the inhibition is 96.6% (active).

`COc1ccc(C=NNc2ccc([N+](=O)[O-])cc2S(=O)(=O)N2CCN(C)CC2)cc1`: the inhibition is -2.66% (inactive).

Regarding `Cc1ccc(NS(=O)(=O)c2cc([N+](=O)[O-])ccc2NN=Cc2sc(N3CCOCC3)nc2-c2ccccc2)c(C)c1`, the inhibition was -5% (inactive).

In the case of `COC(=O)C1(C)NC(c2ccc(C)cc2)C2C(=O)N(c3ccc(F)cc3)C(=O)C21` (configuration not stated), the inhibition was -0.392% (inactive).

For the compound `COc1ccc2c(c1)OC(O)(C(F)(F)C(F)F)CC2=O` (configuration not stated), the inhibition is 99.2% (active).

For `Cc1cccc(C(=O)Oc2ccccc2C=NNc2ccc([N+](=O)[O-])cc2)c1`, the inhibition is -8.66% (inactive).

On to `O=C(CN1C(=O)C(=Cc2ccc(C(F)(F)F)cc2)Sc2ccccc21)NCc1ccco1`, for which the inhibition is 2.46% (inactive).

On to `COc1ccc(-c2csc3ncnc(N4CCN(S(=O)(=O)c5cccc(F)c5)CC4)c23)cc1`, for which the inhibition was 2.78% (inactive).

Take `O=C(NN=Cc1ccc(F)cc1)c1ccc(F)cc1`: the inhibition was 4.01% (inactive).

In the case of `Cc1ccc(C=NNC(=O)CSc2nc3ccccc3n2C)s1`, the inhibition is 0.496% (inactive).

On to `CC(=O)OCC(=O)C1CCC2C3CCC4CC(O)CC[C@]4(C)C3C(=O)C[C@]12C` (some centres not stated), for which the inhibition is 2.69% (inactive).

For `COc1ccccc1NC(=S)N1CCN(c2ccc(F)cc2)CC1`, the inhibition was 3.36% (inactive).

Take `Cc1ccc(NC(=O)CN2C(=O)SC(=Cc3cccn3-c3cccc(C(=O)O)c3)C2=O)cc1C`: the inhibition is 8.73% (inactive).

On to `O=C(c1ccncc1)c1ccc([N+](=O)[O-])cc1`, for which the inhibition is 75% (active).

The values are drawn from PubChem BioAssay AID1259311 (ICCB-Longwood Screening Facility, Harvard Medical School, 2017).
